# About 85 (1%) of roughly 5,700 compounds were called active. The sample holds actives, similar compounds and a random draw of the others, so the mix is not that of the screen. No stated cut-off is given here; in the data, active means p53-positive nuclei above about 36% (passing the limit was not always enough); inactive means the rest.
# What was measured:
# [1] = p53 stabilisation in HPV-positive human cells, imaging, p53-positive nuclei imaging, 24 h, 48 h (AID 1508601); details: 24/48 h
# [2] = target: Cellular tumor antigen p53 (Homo sapiens) (UniProt P04637); experiment: as above; details: 24/48 h, stronger effect = higher value
# Chain of Cellular tumor antigen p53 (Homo sapiens) (P04637 whole entry, looked up): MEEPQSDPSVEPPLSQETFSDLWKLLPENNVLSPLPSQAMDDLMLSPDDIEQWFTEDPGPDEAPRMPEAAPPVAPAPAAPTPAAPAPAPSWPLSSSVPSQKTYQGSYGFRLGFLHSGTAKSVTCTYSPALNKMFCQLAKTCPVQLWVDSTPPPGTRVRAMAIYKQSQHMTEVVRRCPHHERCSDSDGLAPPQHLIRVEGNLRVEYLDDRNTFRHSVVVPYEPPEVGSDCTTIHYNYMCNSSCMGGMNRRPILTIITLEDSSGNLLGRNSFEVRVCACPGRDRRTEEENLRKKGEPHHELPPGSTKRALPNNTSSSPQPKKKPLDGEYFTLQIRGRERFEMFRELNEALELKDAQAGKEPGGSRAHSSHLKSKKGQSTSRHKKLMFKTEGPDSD
# [3] = measured here: cell number at 24 h, concentration not given here
# [4] = measured here: cell number at 48 h, concentration not given here
# [5] = measured here: p53 positive nuclei at 24 h, concentration not given here
# [6] = measured here: cell number at 24 h, Library stock concentration: 10 mM
# [7] = measured here: cell number at 48 h, Library stock concentration: 10 mM
# [8] = Library stock concentration: 10 mM
# [9] = measured here: p53 positive nuclei at 24 h, Library stock concentration: 10 mM
# [10] = measured here: cell number at 24 h, Library stock concentration: 3.33 mM
# [11] = measured here: cell number at 48 h, Library stock concentration: 3.33 mM
# [12] = Library stock concentration: 3.33 mM
# [13] = measured here: p53 positive nuclei at 24 h, Library stock concentration: 3.33 mM
smiles,measurement,setting,value
CCCCC[C@H](O)/C=C/[C@H]1[C@H](O)CC(=O)[C@@H]1C/C=C\CCCC(=O)Oc1ccc(NC(C)=O)cc1,"nuclei count, normalised",[1]; [3],106%
same,"nuclei count, normalised",[1]; [4],115%
same,"p53-positive nuclei, normalised",[2]; concentration not given here,-0.0787% (inactive)
same,"p53-positive nuclei, normalised",[2]; [5],-0.118%
CCCCCCCCCC(=O)CC(=O)N[C@H]1CCOC1=O,"nuclei count, normalised",[1]; [3],107%
same,"nuclei count, normalised",[1]; [4],108%
same,"p53-positive nuclei, normalised",[2]; concentration not given here,0.0451% (inactive)
same,"p53-positive nuclei, normalised",[2]; [5],-0.0502%
CC1CCNC(=O)c2cc3ccc(C(=O)Nc4nc5ccccc5n4CCCN(C)C)cc3n21 (configuration not stated),"nuclei count, normalised","[1]; measured here: cell number at 24 h, Library stock concentration: 80 uM",112%
same,"nuclei count, normalised","[1]; measured here: cell number at 24 h, Library stock concentration: 400 uM",107%
same,"nuclei count, normalised","[1]; measured here: cell number at 24 h, Library stock concentration: 2 mM",107%
same,"nuclei count, normalised",[1]; [6],106%
same,"nuclei count, normalised","[1]; measured here: cell number at 48 h, Library stock concentration: 80 uM",115%
same,"nuclei count, normalised","[1]; measured here: cell number at 48 h, Library stock concentration: 400 uM",113%
same,"nuclei count, normalised","[1]; measured here: cell number at 48 h, Library stock concentration: 2 mM",111%
same,"nuclei count, normalised",[1]; [7],119%
same,"p53-positive nuclei, normalised",[2]; Library stock concentration: 80 uM,-0.131% (inactive)
same,"p53-positive nuclei, normalised",[2]; Library stock concentration: 400 uM,-0.0944% (inactive)
same,"p53-positive nuclei, normalised",[2]; Library stock concentration: 2 mM,0.0714% (inactive)
same,"p53-positive nuclei, normalised",[2]; [8],-0.134% (inactive)
same,"p53-positive nuclei, normalised","[2]; measured here: p53 positive nuclei at 24 h, Library stock concentration: 80 uM",-0.0686%
same,"p53-positive nuclei, normalised","[2]; measured here: p53 positive nuclei at 24 h, Library stock concentration: 400 uM",0.0741%
same,"p53-positive nuclei, normalised","[2]; measured here: p53 positive nuclei at 24 h, Library stock concentration: 2 mM",-0.156%
same,"p53-positive nuclei, normalised",[2]; [9],-0.111%
Cn1ncc(NC(=O)CCc2cn3ccccc3n2)n1,"nuclei count, normalised",[1]; [3],84.4%
same,"nuclei count, normalised",[1]; [4],90.1%
same,"p53-positive nuclei, normalised",[2]; concentration not given here,-0.189% (inactive)
same,"p53-positive nuclei, normalised",[2]; [5],-0.142%
O=C(O)CCNC(=O)c1ccccc1,"nuclei count, normalised",[1]; [10],113%
same,"nuclei count, normalised",[1]; [3],110%
same,"nuclei count, normalised",[1]; [11],105%
same,"nuclei count, normalised",[1]; [4],110%
same,"p53-positive nuclei, normalised",[2]; [12],0.0364% (inactive)
same,"p53-positive nuclei, normalised",[2]; concentration not given here,0.0211% (inactive)
same,"p53-positive nuclei, normalised",[2]; [13],-0.327%
same,"p53-positive nuclei, normalised",[2]; [5],-0.211%
CN(NC(=O)CC(=O)NN(C)C(=S)c1ccccc1)C(=S)c1ccccc1,"nuclei count, normalised","[1]; measured here: cell number at 24 h, Library stock concentration: 500 nM",98.9%
same,"nuclei count, normalised","[1]; measured here: cell number at 24 h, Library stock concentration: 1.5 uM",108%
same,"nuclei count, normalised","[1]; measured here: cell number at 24 h, Library stock concentration: 4.6 uM",110%
same,"nuclei count, normalised","[1]; measured here: cell number at 24 h, Library stock concentration: 13.7 uM",111%
same,"nuclei count, normalised","[1]; measured here: cell number at 24 h, Library stock concentration: 41 uM",94.3%
same,"nuclei count, normalised","[1]; measured here: cell number at 24 h, Library stock concentration: 123 uM",64.8%
same,"nuclei count, normalised","[1]; measured here: cell number at 24 h, Library stock concentration: 370 uM",60.9%
same,"nuclei count, normalised","[1]; measured here: cell number at 24 h, Library stock concentration: 1.111 mM",60.4%
same,"nuclei count, normalised",[1]; [10],51.3%
same,"nuclei count, normalised","[1]; measured here: cell number at 24 h, Library stock concentration: 3.333 mM",54.8%
same,"nuclei count, normalised",[1]; [6],54.4%
same,"nuclei count, normalised","[1]; measured here: cell number at 48 h, Library stock concentration: 500 nM",104%
same,"nuclei count, normalised","[1]; measured here: cell number at 48 h, Library stock concentration: 1.5 uM",107%
same,"nuclei count, normalised","[1]; measured here: cell number at 48 h, Library stock concentration: 4.6 uM",108%
same,"nuclei count, normalised","[1]; measured here: cell number at 48 h, Library stock concentration: 13.7 uM",110%
same,"nuclei count, normalised","[1]; measured here: cell number at 48 h, Library stock concentration: 41 uM",100%
same,"nuclei count, normalised","[1]; measured here: cell number at 48 h, Library stock concentration: 123 uM",63.4%
same,"nuclei count, normalised","[1]; measured here: cell number at 48 h, Library stock concentration: 370 uM",55%
same,"nuclei count, normalised","[1]; measured here: cell number at 48 h, Library stock concentration: 1.111 mM",52.6%
same,"nuclei count, normalised",[1]; [11],44.1%
same,"nuclei count, normalised","[1]; measured here: cell number at 48 h, Library stock concentration: 3.333 mM",48.4%
same,"nuclei count, normalised",[1]; [7],43.1%
same,"p53-positive nuclei, normalised",[2]; Library stock concentration: 500 nM,0.0337% (inactive)
same,"p53-positive nuclei, normalised",[2]; Library stock concentration: 1.5 uM,-0.251% (inactive)
same,"p53-positive nuclei, normalised",[2]; Library stock concentration: 4.6 uM,0.0195% (inactive)
same,"p53-positive nuclei, normalised",[2]; Library stock concentration: 13.7 uM,0.51% (inactive)
same,"p53-positive nuclei, normalised",[2]; Library stock concentration: 41 uM,5.45% (inactive)
same,"p53-positive nuclei, normalised",[2]; Library stock concentration: 123 uM,37% (active)
same,"p53-positive nuclei, normalised",[2]; Library stock concentration: 370 uM,48.3% (active)
same,"p53-positive nuclei, normalised",[2]; Library stock concentration: 1.111 mM,55.8% (active)
same,"p53-positive nuclei, normalised",[2]; [12],56.4% (active)
same,"p53-positive nuclei, normalised",[2]; Library stock concentration: 3.333 mM,64.9% (active)
same,"p53-positive nuclei, normalised",[2]; [8],64.3% (active)
same,"p53-positive nuclei, normalised","[2]; measured here: p53 positive nuclei at 24 h, Library stock concentration: 500 nM",-0.0555%
same,"p53-positive nuclei, normalised","[2]; measured here: p53 positive nuclei at 24 h, Library stock concentration: 1.5 uM",-0.0139%
same,"p53-positive nuclei, normalised","[2]; measured here: p53 positive nuclei at 24 h, Library stock concentration: 4.6 uM",-0.119%
same,"p53-positive nuclei, normalised","[2]; measured here: p53 positive nuclei at 24 h, Library stock concentration: 13.7 uM",1.05%
same,"p53-positive nuclei, normalised","[2]; measured here: p53 positive nuclei at 24 h, Library stock concentration: 41 uM",14.4%
same,"p53-positive nuclei, normalised","[2]; measured here: p53 positive nuclei at 24 h, Library stock concentration: 123 uM",69.4%
same,"p53-positive nuclei, normalised","[2]; measured here: p53 positive nuclei at 24 h, Library stock concentration: 370 uM",85.7%
same,"p53-positive nuclei, normalised","[2]; measured here: p53 positive nuclei at 24 h, Library stock concentration: 1.111 mM",93.5%
same,"p53-positive nuclei, normalised",[2]; [13],80.8%
same,"p53-positive nuclei, normalised","[2]; measured here: p53 positive nuclei at 24 h, Library stock concentration: 3.333 mM",103%
same,"p53-positive nuclei, normalised",[2]; [9],104%
O=C(O)c1ccccc1,"nuclei count, normalised",[1]; [10],99.7%
same,"nuclei count, normalised",[1]; [11],99.1%
same,"p53-positive nuclei, normalised",[2]; [12],-0.166% (inactive)
same,"p53-positive nuclei, normalised",[2]; [13],-0.28%
CCCCCC(=O)/C=C/[C@H]1[C@H](O)CC(=O)[C@@H]1CCCCCCC(=O)O,"nuclei count, normalised",[1]; [3],107%
same,"nuclei count, normalised",[1]; [4],107%
same,"p53-positive nuclei, normalised",[2]; concentration not given here,-0.0323% (inactive)
same,"p53-positive nuclei, normalised",[2]; [5],-0.0183%
CCCCCNC(=O)N1CCC2(CC1)Nc1ccccc1N(CC1CC1)C2=O,"nuclei count, normalised",[1]; [3],105%
same,"nuclei count, normalised",[1]; [4],110%
same,"p53-positive nuclei, normalised",[2]; concentration not given here,-0.23% (inactive)
same,"p53-positive nuclei, normalised",[2]; [5],-0.154%

# — PubChem BioAssay AID1508601 (ICCB-Longwood Screening Facility, Harvard Medical School, 2020)
